In ChEMBL document CHEMBL3433997, “St. Jude Leishmania screening dataset” (2016) one finds inhibition data, which are given here for 13 compounds.

What all share (format): functional
Test [1] concerns the target Solute carrier family 2, facilitated glucose transporter member 1 (Homo sapiens) (UniProt P11166). The experiment in a line: ST_JUDE_LEISH: Cytotoxicity at 2uM final concentration against transgenic Leishmania Mexicana promastigotes LmGLUT1 that are glucose transport deficient and complemented with the human glucose transporter GLUT1. Activity is measured by DNA content using SYBR green in vitro.

Test [2] concerns the target Hexose transporter 1 (Plasmodium falciparum) (UniProt O97467). In words: ST_JUDE_LEISH: Cytotoxicity at 2uM final concentration against transgenic Leishmania Mexicana promastigotes LmPfHT that are glucose transport deficient and complemented with the Plasmodium falciparum hexose transporter. Activity is measured by DNA content using SYBR green in vitro.
In test [3] the target is Glucose transporter (Leishmania mexicana) (UniProt O61059). The experiment in a line: ST_JUDE_LEISH: Cytotoxicity at 2uM final concentration against transgenic Leishmania Mexicana promastigotes LmGT2 that are glucose transport deficient and complemented with the L. Mexicana glucose transporter 2. Activity is measured by DNA content using SYBR green in vitro.

Solute carrier family 2, facilitated glucose transporter member 1 (Homo sapiens), sequence (P11166 whole entry): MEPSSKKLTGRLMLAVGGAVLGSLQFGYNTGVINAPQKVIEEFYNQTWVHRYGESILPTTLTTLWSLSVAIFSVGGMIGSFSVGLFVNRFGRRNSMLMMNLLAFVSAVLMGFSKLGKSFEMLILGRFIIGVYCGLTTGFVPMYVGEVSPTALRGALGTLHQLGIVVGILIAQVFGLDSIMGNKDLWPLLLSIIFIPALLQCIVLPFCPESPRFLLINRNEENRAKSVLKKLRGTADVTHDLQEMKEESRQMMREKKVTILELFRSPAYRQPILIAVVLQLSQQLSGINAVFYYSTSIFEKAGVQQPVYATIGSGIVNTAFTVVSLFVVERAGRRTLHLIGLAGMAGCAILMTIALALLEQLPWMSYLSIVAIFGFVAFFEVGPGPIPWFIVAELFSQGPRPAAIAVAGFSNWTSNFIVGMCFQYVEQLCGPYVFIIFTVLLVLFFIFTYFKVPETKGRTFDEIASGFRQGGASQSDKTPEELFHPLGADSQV

For `CCCC(C)NC(=O)[C@H](CC1CCCCC1)NC(=O)c1ccc(O)c(-c2ccc(OC)cc2)c1` (some centres undefined), the inhibition (usually the relative decrease from the control value, in per cent) in test [1] was 2.7%; in test [2], 0.19%; in test [3] it was 2.85%.
The like results for `COc1cccc(Cc2cnc3nc(N)nc(N)c3c2C)c1` were, in that order, 2.99%, 1.68% and 3.44%.
As for `CCCCCCCCOc1ccc(N2C(N)=NC(N)=NC2(C)C)cc1`, the inhibition in test [1] is 2.56%; in test [2], 3.69%; in test [3], -0.03%.
As for `CCc1ccc(NC(=O)c2ccc(CN3CCCN(Cc4cccc(O)c4)CC3)cc2)cc1`, the inhibition in test [1] is -0.63%; in test [2], -1.78%; in test [3], 2.57%.
Turning to `Cn1nccc1C(=O)NCCNCc1cccc(-c2ccc(-c3nc4cc(C(F)(F)F)ccc4[nH]3)s2)c1`, the inhibition was found to be 16.3% in test [1], 15.5% in test [2] and 14.6% in test [3].
With `CCCCCCN1CCC(NCc2ccc(Cl)cc2)CC1`, the figures for the inhibition in test [1], in test [2] and in test [3] were 7.59%, 7.61% and 4.28%, respectively.
On to `O=[N+]([O-])c1cc(/C=N/Nc2nc3nonc3nc2Nc2ccc(F)cc2)c(Cl)cc1Cl`, for which the values for the inhibition in test [1], in test [2] and in test [3] were -0.53%, -0.25% and -0.83%, respectively.
Take `CCN(CC)C(=S)N/N=C1/C(=O)Nc2c(C)cccc21`: the inhibition in test [1] came to 6.57%; in test [2], 4.85%; in test [3] it was 1.52%.
Turning to `CCOC(=O)c1ccc(NC(=O)Nc2ccc(-c3ccc(-c4nc5cc(C(F)(F)F)ccc5[nH]4)cc3)cc2)cc1`, the inhibition was -1.59% in test [1], -0.19% in test [2] and 1.54% in test [3].
Take `Fc1ccc(NC(S)=NN=Cc2ccccn2)cc1`: the figures for the inhibition in test [1], in test [2] and in test [3] were 4.22%, 2.09% and -1.91%, respectively.
As to `COc1ccc2nccc([C@@H](O)CN3CCC(NCCOc4ccccc4C(F)(F)F)CC3)c2c1`, the inhibition amounted to 0.68% in test [1], 2.17% in test [2] and 2.28% in test [3].
On to `Oc1cc2c(cc1CN1CCN(Cc3ccc(Cl)s3)CC1)CCC2`, for which the inhibition in test [1] was 2.02%; in test [2] it was 4.66%; in test [3], 1.82%.
Turning to `CCCCCCCCS(=O)(=O)NCCCC1CCN(CCCCCNC(=O)C=Cc2ccc(Cl)c(Cl)c2)CC1`, the inhibition in test [1] is 2.57%; in test [2] it was -0.32%; in test [3] it was 2.95%.
